# From PubChem BioAssay (EPA / NIEHS)
# Active and inactive are the calls of the source. The calls were made as follows: active = hit-call score of the fitted dose curve at least 0.9, where 1 is the maximum; inactive = score below 0.9.
# Read-out: X-box binding protein 1 (XBP1), XBP1 (gene 7494)
# Experiment: LTEA_HepaRG_XBP1: Life Technologies and Expression Analysis (LTEA) Assay for X-box binding protein 1 (XBP1) using HepaRG (AID 2283540)
# Conditions: mRNA level, 48 h; actives raise or lower the signal
# Procedure: LTEA_HepaRG is a cell based, multiplexed-readout assay that uses HepaRG, a human liver cell line, with measurements taken at 48 hours after chemical dosing on a 96-well plate.LTEA_HepaRG_XBP1 is one of 102 assay component(s) measured in the LTEA HepaRG cell culture assay. It is a marker of Diseases associated with XBP1 including Major Affective Disorder 7 and Bipolar Disorder.Data from the assay component LTEA_HepaRG_XBP1 was analyzed into 1 endpoint. This assay endpoint, LTEA_HepaRG_XBP1, was analyzed with bidirectional fitting relative to DMSO as the negative control and baseline of activity. Using a type of inducible reporter, measures of mRNA induction for gain or loss-of-signal activity can be used to understand regulation of transcription factor activity. To generalize the intended target to other relatable targets, this assay endpoint is annotated to the dna binding intended target family, where the subfamily is basic leucine zipper.
# A total of 1060 chemcials from the ToxCast library were tested in eight-point concentration-response experiments. Cell culture and cytotoxicity assays were conducted at Thermo Fisher Scientific's Custom Services facility (Madison, WI). A single lot of human HepaRG cells (Thermo Fisher Scientific, Frederick, MD) was used for the cell culture experiments. 96-well format collagen type I coated plates of human HepaRG cells were prepared using established methods. Briefly, cryopreserved HepaRG cells were thawed, plated at a density of approximately 100,000 cells/well in HepaRG Thaw, Plate, and General Purpose media (HPRG770, Thermo Fisher Scientific), and incubated for 48 hours. 0.5% DMSO was selected as vehicle control to balance the requisite need of DMSO in HepaRG cultures to maintain differentiation (for example, baseline metabolism, proportions of hepatocytes vs. cholangiocytes), while enabling further hepatic receptor pathway activation (for example, PXR and CAR) in response to chemical exposure. 48 hours after plating, the culture medium was replaced with HepaRG Serum-Free Incudtion Media. Cells were exposed to each test chemical in duplicate and maintained in CO2 incubators for another 48 hours. Chemical plates were thawed to room temperature and 200x concentrations of treatment groups were prepared. 8-point conentration-reponse curves were made with the highest exposure at 100 uM, followed by half-log dilutions, all in 0.5% DMSO. Each test plate contained variouse controls, induction positive controls (1mM phenobarbital), cytotoxicity positive controls ([…] aflatoxin B1), vehicle controls (0.5% DMSO), and total lysis controls (0.5% DMSO). Cell morphology images were taken using an Essen IncuCyte FLR automated microscope, with six 96-well plates imaged in about 24 minutes. Images were captured and exported and JPEG files. Spent culture media was transfered to black-well plates for the LDH assay, and remaining media was sorted at -80 C for later use. Cells were treated with RLT buffer and frozen until shipped for gene expression analysis. Total RNA was isolated from the cell suspension in 75 uL of Buffer RLT (Qiagen, Germantown, MD 20874) by Quintiles/Expression Analysis (Durham, NC) using a custom isolation procedure. Total RNA from each plate well was transferred to a preamplification plate. Fluidigm's 96.96 Dynamic ArrayTM (Fluidigm, Amsterdam, the Netherlands) technology was used for gene expression analyses by quantitative reverse transcription polymerase chain reaction (qRT-PCR, performed by Quintiles/Expression Analysis, Durham, NC)89. Standard TaqManTM Assays (Applied Biosystems/ThermoFisher Scientific, Foster City, CA) were used to assess the expression of 93 genes selected based on their selectivity and sensitivity to important hepatic receptors known to be modulated by environmental chemicals; importance in human hepatocyte functionality; and hepatotoxicity. […]
Structure (SMILES),outcome,AC50
Cc1cccc(C)c1O,inactive,
FC(F)(F)C(F)(F)C(F)(F)C(F)(F)C(F)(F)C(F)(F)CCI,inactive,
Cc1nc(C)nc(N2C[C@@H](C)N(c3ccnc([C@@H](C)O)n3)[C@@H](C)C2)n1,inactive,
Cc1ccc(N(C)C)cc1,inactive,
CCCCCCCCCCCC(=O)OC,inactive,
Clc1cc(Cl)c(Cl)cc1Cl,inactive,
CC=Cc1ccc(O)c(OC)c1,inactive,
C[Si]1(C)O[Si](C)(C)O[Si](C)(C)O[Si](C)(C)O1,inactive,
Oc1ccc2c(c1)OC[C@@H](N1CCC(O)(c3ccc(F)cc3)CC1)[C@H]2O,inactive,
CC1(C)CC(N=C=O)CC(C)(CN=C=O)C1 (stereo not given),inactive,
CCCCCCOCCO,inactive,
CCc1c(C(=O)NN2CCCCC2)nn(-c2ccc(Cl)cc2Cl)c1-c1ccc(Br)cc1,,74.9 µM (active)
CC(C)(C)c1cc(O)c(C(C)(C)C)cc1O,inactive,
Cc1ccccc1Cl,inactive,
Cc1ccc(C(C)C)c(O)c1,inactive,
O=C(N[C@@H](Cc1ccccc1)[C@@H](O)C(=O)N1C[C@@H](O)[C@@H](O)C1)c1cc2cc(Cl)ccc2[nH]1,,50 µM (active)
Nc1ccc2c(c1)C(=O)c1ccccc1C2=O,,10.3 µM (active)
O=C(OCCCCCOC(=O)c1ccccc1)c1ccccc1,,0.761 µM (active)
NS(=O)(=O)c1cc2c(cc1Cl)NCNS2(=O)=O,inactive,
C[C@]12C=CC(=O)C=C1CC[C@@H]1[C@@H]2C(=O)C[C@@]2(C)[C@H]1CC[C@]2(O)C(=O)CO,inactive,

Structure (SMILES),outcome,AC50
COc1ccc2c(c1)c(CC(=O)O)c(C)n2C(=O)c1ccc(Cl)cc1,inactive,
O=C(O)Cc1ccccc1Nc1c(Cl)cccc1Cl,inactive,
Cc1nc(-c2ccc3c(c2)CCN(CCC2CCC(NC(=O)/C=C/c4ccc(F)cc4)CC2)CC3)no1 (stereo not given),inactive,
CC(=O)OCCOCCOCCOC(C)=O,inactive,
COC(=O)c1ccc(O)cc1,inactive,
CNCc1cc(F)ccc1Oc1ccc(Cl)c(Cl)c1,inactive,
CN1CCCC1=O,inactive,
CCCCN(CCCC)CCCC,inactive,
Cc1ccc(C)c(O)c1C,inactive,
CCCCCCC(=O)OCC,inactive,
Oc1ccc2ccccc2c1N=Nc1ccccc1,,7.84 µM (active)
O=c1[nH]cc(F)c(=O)[nH]1,inactive,
CN[C@H]1CC[C@@H](c2ccc(Cl)c(Cl)c2)c2ccc(S(N)(=O)=O)cc21,inactive,
CCCCOC(=O)CCCCCCCCC(=O)OCCCC,inactive,
O=[N+]([O-])C(CO)(CO)CO,inactive,
CCCCCCCCCCC,inactive,
Cc1ccc(Cl)cc1,inactive,
Cc1c(C(=O)O)c(O)cc2c1C(=O)c1c(O)c([C@@H]3O[C@H](CO)[C@@H](O)[C@H](O)[C@H]3O)c(O)c(O)c1C2=O,inactive,
Cc1cccc(Nc2cc(Cl)nc(SCC(=O)O)n2)c1C,inactive,
Cc1cc(=O)[nH]c(=S)[nH]1,inactive,
